# Compound activity (PubChem)
# Compounds with a hit are over-represented: about 19% of the library has one in this group of screens.
# BCR signal inh = chronic active BCR signaling inhibition; ABC-DLBCL IkBa-CBG/CBR reporter, luminescence ratio, 4 h; hit rate 0.05% among 340,000; Potency, µM (series often up to 46.1 µM), for inactives: top-dose activity change, negative = inhibition, actives largely listed as inhibitors; active = well fitted inhibition curve with a large enough effect in the signal ratio, with a control signal flat, not every such curve was filed as active; inconclusive = small, poorly fitted or top-dose-only effect, or effect the other way, or a change in a side signal; the % refers to the signal ratio;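 note: potency is the fitted concentration of half-maximal effect; plate controls were basal doxycycline-induced cells for no effect and cells given 10 µM MG132 for full effect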
#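 Doxycycline induced both beetle luciferases in TMD8 lymphoma cells; IKK-driven degradation limits the IkappaBalpha-fused green signal, while red luminescence normalises for cell number and nonspecific effects. Compounds tested up to 46 uM, 4 hrs.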
# DT40 TDP1 no CPT = qHTS for Inhibitors of human tyrosyl-DNA phosphodiesterase 1 (TDP1): qHTS in cells in absence of CPT; DT40 Tdp1-/- hTDP1 cells, no CPT, ATP luminescence, 48 h; Potency, µM (doses to about 46.2 µM), inactives show at the highest dose activity change, negative = growth inhibition, actives largely listed as inhibitors; hit rate 15% among 420,000; AID 686978, 2013; note: potency is the fitted concentration of half-maximal effect; % is set by controls: 0 for no effect and ±100 for the full control effect; nearly all actives have a fitted effect of over 55% in size
#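 Chicken DT40 Tdp1-/- cells complemented with human TDP1, screened without camptothecin (DMSO vehicle only), 400 cells/well. Compounds pin-transferred, cells incubated at 37 °C for at least 48 hr. Growth read as ATP-dependent luminescence (CellTiter-Glo, 30 min at RT).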
# MCF10A rerep = inducers of DNA re-replication in MCF 10A breast cells | MCF 10A DNA re-replication, Hoechst nuclear intensity, 48 h | Potency, µM (highest dose often 46.1 µM), for the others: top-dose activity, positive = re-replication, hits mostly activators | hit rate 2.9% among 350,000 | AID 624296; note: potency is the fitted concentration of half-maximal effect; % of control where 0% means no effect; nearly all actives have a fitted effect of over 50% in size
# DT40 TDP1 CPT = DT40-hTDP1 cell growth loss with CPT | Potency, µM (series often up to 46.2 µM), for inactives: top-dose activity change, negative = growth inhibition, most hits filed as inhibitors | hit rate 12% among 420,000 | chicken DT40 Tdp1-/-;hTDP1 cells + 20 nM CPT, ATP luminescence, 48 h; note: potency is the fitted concentration of half-maximal effect; % is set by controls: 0 for no effect and ±100 for the full control effect; nearly all actives have a fitted effect of over 55% in size
#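 Chicken DT40 Tdp1-/- cells stably complemented with human TDP1 were seeded at 400 cells/well in medium containing 20 nM camptothecin, exposed to pin-transferred compounds, and grown at 37 °C for at least 48 hr. Viability was read as ATP luminescence.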
# IL-1B inflam inh = inhibitors of inflammasome signaling (IL-1 beta secretion); THP-1 LPS/ATP IL-1B secretion, AlphaLISA, 16 h; stronger effect = lower value; activity change, % at 57.5 µM; hit rate 4.7% among 360,000; in the data active = activity change below about -50%; inconclusive = mostly about -30% to -49%; note: % is set by controls: 0 for no effect and ±100 for the full control effect
#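 Secreted IL-1B measured by AlphaLISA bead assay after 16 h compound exposure of THP-1 cells; compounds (final up to 57.5 uM) added 1 h before LPS (250 ng/mL) and ATP (1.25 mM) stimulation; lower signal means less secretion.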
# SW480 rerep = induces DNA re-replication in SW480 colon adenocarcinoma cells | AID 624297 | hit rate 1.8% among 340,000 | SW480 DNA re-replication, Hoechst DNA content imaging, 48 h | Potency, µM (doses to about 46.1 µM), without a hit: at the highest dose re-replication activation, usual class: activators; note: potency is the fitted concentration of half-maximal effect; % of control where 0% means no effect; nearly all actives have a fitted effect of over 55% in size
#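 Hoechst fluorescence of nuclei (405 nm excitation, 500-530 nm emission) measured by plate-scanning imager after 48 hr compound exposure at 37 C; re-replication scored as increased number of nuclei with elevated intensity.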
# Starred values were filed as active, the others as inactive; u = inconclusive; x = no result given; [ ] = dose if it differs, or a comment. Unless noted, calls come from the whole dose curve; as a rule, active = well fitted curve in the direction sought with a large enough effect; inconclusive = small, poorly fitted or top-dose-only effect, or another doubt; inactive = no such curve, though single readings can be large; an effect the other way counts as inactive or inconclusive.
SMILES,BCR signal inh,DT40 TDP1 no CPT,MCF10A rerep,DT40 TDP1 CPT,IL-1B inflam inh,SW480 rerep
Oc1c(Br)cccc1/C=N/c1ncn[nH]1,u,-4%,10%,-3%,38,-7%
CCc1nc2c(OCCn3cccc3)cccn2c1N(C)C(=O)c1ccco1,x,-3%,x,2%,-7,x
Cc1ccc(CNC(=O)CN2C(=O)C3CCCCN3c3ccc(C(=O)N4CCCC4)cc32)cc1 (configuration not stated),x,-7%,x,-7%,x,x
CC(C)c1ccc(NC(=O)CCNS(=O)(=O)c2ccc3c(c2)oc(=O)n3C)cc1,x,-27%,x,-28%,x,x
Cc1ccccc1Cn1ccc(NC(=O)c2cnn3c2NC(c2ccccc2)CC3C(F)(F)F)n1 (configuration not stated),-2%,u,27%,u,-66*,10%
[O-][n+]1c2ccccc2c2n1CCN1CCOC21c1ccc(Cl)cc1 (configuration not stated),8%,7.3µM*,26%,2.1µM*,21,u
OCCCn1c(C(CO)Nc2nc(-c3ccc(Cl)cc3)cs2)nc2ccccc21 (configuration not stated),x,16µM*,12%,u,u,-5%
CCn1c(=O)c(C(=O)NCCc2ccccc2)c(O)c2ccccc21,u,u,u,u,33,9%
CCOC(=O)c1sc(NNC(=O)c2ccc(C)cc2)nc1C,u,u,26µM*,-33%,-5,-11%
O=S(=O)(Nc1ccc2c(c1)OCO2)c1ccc(Br)s1,-12%,-11%,18µM*,u,6,u
CN1CCN(c2ncc3nc(-c4cccs4)c(=O)n(CCC#N)c3n2)CC1,x,u,x,-88%,x,x
CC(=O)N1CCc2c(sc3c2c(=O)n(-c2ccc(F)cc2)c(=O)n3Cc2ccc(C#N)cc2)C1,x,u,x,0%,x,x
COc1cc2c(cc1N)-c1ccc(N)cc1C2=O,x,16µM*,x,u,-64*,x
Clc1ccc(-c2nnc(CSc3nnc(-c4cccs4)n3Cc3ccccc3)o2)cc1,u,2.9µM*,u,6.5µM*,-22,2%
CCNc1ncc2ncc(=O)n(C[C@H]3CCCO3)c2n1,x,21µM*,x,12µM*,x,x
CC(NC(=O)c1ccc(Cn2c(=O)c3cccn3c3cccnc32)cc1)c1ccccc1 (configuration not stated),x,u,x,-29%,x,x
COc1ccc(S(=O)(=O)N2CN3CCN(C3)C2)cc1OC,0%,u,2%,u,26,-42%
CC(C)(C)NC[C@H](O)COc1cccc2c1C[C@@H](O)[C@@H](O)C2,x,x,10%[20.6 µM],x,x,0%[20.6 µM]
O=C(O)CN=CC1=C(O)CC(c2ccccc2)CC1=O (configuration not stated),-3%,-5%,-4%,2%,16,3%
CN(C)CCN(C(=O)c1cccc(Cl)c1)c1nc2c(Cl)cccc2s1,-15%,u,-8%,2%,0,-4%
Cc1cccc2cc(/C=N/NC(=O)c3ccncc3)c(Cl)nc12,6%,15%,-1%,-3%,0,-32%
Cc1ccc(NC(=O)C(c2ccc(Cl)cc2Cl)N2CCCC2)cc1 (configuration not stated),u,15µM*,u,23µM*,-14,16%
CCC(NC(=O)c1cc(COc2cc(C)c(Cl)c(C)c2)on1)c1ccncc1 (configuration not stated),u,21µM*,-5%,u,-18,-2%
C=CC[C@@H](CC(=O)NCCO)C(=O)N[C@H](COC(=O)[C@@H](CC=C)Cc1ccc(F)cc1)Cc1c[nH]c2ccccc12,-8%,u,8%,u,-11,-8%
O=C(Nc1ccc(Oc2ccccc2)cc1)C1CCCO1 (configuration not stated),-6%,-24%,7.3µM*,-6%,1,u
SMILES,BCR signal inh,DT40 TDP1 no CPT,MCF10A rerep,DT40 TDP1 CPT,IL-1B inflam inh,SW480 rerep
CCN1CCN(C(c2ccc(C)cc2)c2sc3nc(-c4ccco4)nn3c2O)CC1 (configuration not stated),1%,0%,x,4%,x,x
C=CC[C@H](CC(=O)N[C@H](CO)Cc1ccccc1)C(=O)N[C@H](COC(=O)[C@@H](CC=C)CC(=O)OC(C)(C)C)Cc1c[nH]c2ccccc12,2%,u,12%,u,-28,-7%
CCC(=O)N(Cc1ccc(C)cc1)Cc1cc2cc3c(cc2[nH]c1=O)OCO3,11%,-27%,-5%,-27%,0,-6%
COc1ccccc1NC(=O)Cn1c(=O)n(Cc2ccco2)c(=O)c2oc3ccccc3c21,x,15µM*,x,u,x,x
COc1cccc(CNC(C)C(=O)Nc2ccc3c(c2)OCCO3)c1 (configuration not stated),u,-11%,0%,0%,-61*,-1%
Cc1ccc(NS(=O)(=O)c2cc(C(=O)Nc3cccc(N(C)S(C)(=O)=O)c3)ccc2C)c(C)c1,u,18µM*,3%,16µM*,-7,-8%
CS(=O)(=O)N(CC(=O)Nc1ccccc1Br)Cc1ccccc1,-3%,0%,u,6%,8,-5%
COC1=CC(=O)OC(c2ccc(C(F)(F)F)cc2)C1 (configuration not stated),x,1%,x,2%,u,x
CN(C)S(=O)(=O)N1CCC(Oc2cccc(C(=O)NC3CCCCC3)c2)CC1,u,u,14%,18µM*,0,u
COc1cc(C(=O)Nc2cccc(S(=O)(=O)NCc3ccco3)c2)cc(OC)c1OC,-9%,u,-2%,u,u,-13%
CSc1ncccc1C(=O)Nc1cccc(S(=O)(=O)N(C)c2ccccc2)c1,0%,u,5%,18µM*,-3,-4%
O=C(NCC1CCCN(C(=O)c2cscn2)C1)c1ccccc1Cl (configuration not stated),2%,-26%,0%,-11%,7,-1%
CC(C)NC(=O)c1ccccc1NC(=O)c1nsc2ccccc12,x,-13%,x,-7%,x,x
O=C(CC1NCCc2ccccc21)Nc1ccccc1 (configuration not stated),0%,4%,-3%,3%,-8,-4%
COc1ccc(Cc2nc3ccc(C(=O)NC(C)c4cnn(C)c4)cc3o2)cc1 (configuration not stated),-4%,-12%,9%,-20%,-12,0%
COc1ccccc1N1CCN(C(=O)/C=C/c2c(Cl)nc3ccccn23)CC1,-1%,4.6µM*,-3%,10µM*,-61*,-9%
CCCn1c(SCc2nc(-c3ccc(OC)c(OC)c3)no2)nnc1-c1ccccc1,x,18µM*,x,u,x,x
CCC(=O)NC(c1cccs1)c1cc([N+](=O)[O-])c2cccnc2c1OC (configuration not stated),14%,x,x,x,x,x
CCC(C)NC(=O)CSc1nnc(-c2cc(-c3cccs3)nc3ccccc23)o1 (configuration not stated),5%,18µM*,u,u,-10,9%
CCOC(=O)Cc1csc(SCC(=O)N2CCN(c3ccccc3)CC2)n1,0%,-28%,19%,-20%,10,1%
CCCCCCCCN1C(=O)[C@H](CC(=O)NCCc2ccccc2OC)C[C@@]2(C(=O)OC)CC(C)(C)CC=C12,x,u,x,21µM*,-24,x
